# From PubChem BioAssay AID1159580 (chemical genetic matrix, 2015)
# Values joined by “and” are separate entries in the source; they are usually repeats but may differ in a detail not shown here. Equal values may be shown once. The whole screen tested about 5,500 compounds, of which about 2,000 (36%) were called active. Not shown: some 18% with an inconclusive outcome. The list shows a part of the results. Unmarked numbers belong to inactive results. Cut-off read from the data, not from the text of the source: active = normalized growth mostly below about 0.91 (no sharp cut-off); inconclusive = no clear call, values can overlap the other calls; inactive = mostly above about 0.92.
# Test: chemical genetic growth profiling, strain panel (AID 1159580);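 note: tested at 20 µM; growth read once vehicle control cultures reached saturation at 30 °C; 1 = growth at the plate median or of vehicle wells; lower values mean less growth of the strain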
# Settings: S. cerevisiae deletion strains, growth OD
compound,measurement,setting,value
C=CCc1ccc(O)c(OC)c1,normalized growth,"locus YAL013W, strain DEP1, hits give low values",0.971
same,normalized growth,"locus YAL021C, strain ccr4, hits give low values",1.01
same,normalized growth,"locus YAL026C, strain drs2, hits give low values",1
same,normalized growth,"locus YAL030W, strain snc1, hits give low values",0.989
same,normalized growth,"locus YBL061C, strain skt5, hits give low values",0.986
same,normalized growth,"locus YBR009C, strain hhf1, hits give low values",1.02
same,normalized growth,"locus YBR021W, strain FUR4, hits give low values",1.05
same,normalized growth,"locus YBR023C, strain chs3, hits give low values",1
same,normalized growth,"locus YBR171W, strain sec66, hits give low values",0.994
same,normalized growth,"locus YBR229C, strain ROT2, hits give low values",0.94
same,normalized growth,"locus YBR231C, strain swc5, hits give low values",0.907 (active)
same,normalized growth,"locus YBR279W, strain paf1, hits give low values",0.997
same,normalized growth,"locus YCL011C, strain gbp2, hits give low values",1.01
same,normalized growth,"locus YCL016C, strain dcc1, hits give low values",1.01
same,normalized growth,"locus YCL029C, strain bik1, hits give low values",0.949
same,normalized growth,"locus YCL061C, strain MRC1, hits give low values",1.01
same,normalized growth,"locus YCL069W, strain vba3, hits give low values",0.993
same,normalized growth,"locus YCR088W, strain abp1, hits give low values",0.984
same,normalized growth,"locus YDL005C, strain med2, hits give low values",1.01
same,normalized growth,"locus YDL035C, strain GPR1, hits give low values",0.992
same,normalized growth,"locus YDL040C, strain nat1, hits give low values",0.98
same,normalized growth,"locus YDL074C, strain BRE1, hits give low values",0.967
same,normalized growth,"locus YDL101C, strain DUN1, hits give low values",0.961
same,normalized growth,"locus YDL185W, strain tfp1, hits give low values",0.975
same,normalized growth,"locus YDL192W, strain arf1, hits give low values",0.896 (active)
same,normalized growth,"locus YDR001C, strain nth1, hits give low values",0.982
same,normalized growth,"locus YDR069C, strain doa4, hits give low values",1
same,normalized growth,"locus YDR101C, strain arx1, hits give low values",0.947
same,normalized growth,"locus YDR137W, strain rgp1, hits give low values",0.978
same,normalized growth,"locus YDR150W, strain NUM1, hits give low values",0.938
same,normalized growth,"locus YDR159W, strain sac3, hits give low values",0.949
same,normalized growth,"locus YDR162C, strain NBP2, hits give low values",0.967
same,normalized growth,"locus YDR195W, strain ref2",0.925
same,normalized growth,"locus YDR297W, strain sur2, hits give low values",0.988
same,normalized growth,"locus YDR318W, strain mcm21, hits give low values",0.925
same,normalized growth,"locus YDR334W, strain swr1, hits give low values",0.983
same,normalized growth,"locus YDR335W, strain msn5, hits give low values",0.996
same,normalized growth,"locus YDR388W, hits give low values",0.944
same,normalized growth,"locus YDR392W, strain spt3, hits give low values",0.841
same,normalized growth,"locus YDR502C, strain sam2, hits give low values",0.956
same,normalized growth,"locus YEL003W, strain gim4, hits give low values",0.994
same,normalized growth,"locus YEL037C, strain rad23, hits give low values",0.989
same,normalized growth,"locus YEL061C, strain CIN8 (second series), hits give low values",0.992
same,normalized growth,"locus YEL061C, strain CIN8, hits give low values",0.923 (active)
same,normalized growth,"locus YER015W, strain faa2, hits give low values",0.995
same,normalized growth,"locus YER016W, strain bim1, hits give low values",0.994
same,normalized growth,"locus YER110C, hits give low values",0.908
same,normalized growth,"locus YER111C, strain swi4, hits give low values",0.996
same,normalized growth,"locus YER155C, strain BEM2 (second series), hits give low values",0.789 (active)
same,normalized growth,"locus YER155C, strain BEM2, hits give low values",0.93
same,normalized growth,"locus YER167W, strain BCK2, hits give low values",0.911
same,normalized growth,"locus YFR010W, strain ubp6, hits give low values",0.999
same,normalized growth,"locus YGL078C, strain dbp3, hits give low values",0.984
same,normalized growth,"locus YGL086W, strain mad1, hits give low values",0.942
same,normalized growth,"locus YGL167C, strain pmr1, hits give low values",0.984
same,normalized growth,"locus YGL173C, strain kem1, hits give low values",1
same,normalized growth,"locus YGL227W, strain vid30, hits give low values",0.994
same,normalized growth,"locus YGL240W, strain doc1, hits give low values",0.955
same,normalized growth,"locus YGL248W, strain PDE1, hits give low values",0.937
same,normalized growth,"locus YGL253W, strain hxk2, hits give low values",0.994
same,normalized growth,"locus YGR078C, strain PAC10, hits give low values",0.929
same,normalized growth,"locus YGR135W, strain pre9, hits give low values",0.926
same,normalized growth,"locus YGR252W, strain gcn5, hits give low values",1.19
same,normalized growth,"locus YHR013C, strain ard1, hits give low values",0.997
same,normalized growth,"locus YHR027C, strain rpn1, hits give low values",1
same,normalized growth,"locus YHR030C, strain SLT2, hits give low values",0.942 and 0.988
same,normalized growth,"locus YHR079C, strain IRE1 (second series), hits give low values",0.927
same,normalized growth,"locus YHR079C, strain IRE1, hits give low values",0.975
same,normalized growth,"locus YHR094C, strain hxt1, hits give low values",0.939
same,normalized growth,"locus YHR129C, strain ARP1, hits give low values",0.931
same,normalized growth,"locus YHR142W, strain chs7, hits give low values",1.01
same,normalized growth,"locus YHR200W, strain rpn10, hits give low values",0.937
same,normalized growth,"locus YIL066C, strain RNR3, hits give low values",0.921
same,normalized growth,"locus YIL073C, strain SPO22, hits give low values",0.947
same,normalized growth,"locus YIL125W, strain kgd1, hits give low values",0.942
same,normalized growth,"locus YIR030C, strain dcg1, hits give low values",0.929
same,normalized growth,"locus YJL092W, strain hpr5, hits give low values",0.987
same,normalized growth,"locus YJL095W, strain BCK1 (second series), hits give low values",0.992
same,normalized growth,"locus YJL095W, strain BCK1, hits give low values",0.937 and 0.962
same,normalized growth,"locus YJL115W, strain asf1, hits give low values",0.982
same,normalized growth,"locus YJL129C, strain trk1, hits give low values",0.979
same,normalized growth,"locus YJL134W, strain LCB3, hits give low values",0.937
same,normalized growth,"locus YJL154C, strain vps35, hits give low values",0.996
same,normalized growth,"locus YJL164C, strain tpk1, hits give low values",1.02
same,normalized growth,"locus YJL166W, strain qcr8, hits give low values",1.03
same,normalized growth,"locus YJL168C, strain set2, hits give low values",0.929 (active)
same,normalized growth,"locus YJL187C, strain SWE1 (second series), hits give low values",0.978
